Among the data in PubChem BioAssay (NCI) are growth inhibition values, retold here.

A short description of assay [1]: NCI Yeast Anticancer Drug Screen. Data for the rad50 strain (AID 155).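 Further: 0% = growth of vehicle-only cultures of the same strain.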 Particulars: S. cerevisiae rad50 strain growth inhibition; at 50.0 µM; active compounds read high. Summed up: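 A DNA repair-deficient yeast mutant serves as the test organism; compound-induced growth inhibition is calculated against vehicle-treated cells.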
A short description of assay [2]: NCI Yeast Anticancer Drug Screen. Data for the mec2-1 strain (AID 157). Particulars: S. cerevisiae mec2-1 strain, at 50.0 µM, active compounds read high. Summed up: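 Vehicle-treated cultures served as reference for growth inhibition of compound-exposed mec2-1 yeast.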
Assay [3] is described as follows: NCI Yeast Anticancer Drug Screen. Data for the sgs1 mgt1 strain (AID 161).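 Further: 0% = growth of cultures given vehicle only.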 Particulars: S. cerevisiae sgs1 mgt1 strain, at 50.0 µM, active compounds read high. Summed up:
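Genetically altered yeast, compound exposure, growth inhibition relative to vehicle.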

The nature of assay [4]: NCI Yeast Anticancer Drug Screen. Data for the cln2 rad14 strain (AID 165).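 Further: 0% = growth equal to vehicle treated cultures.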 Particulars: S. cerevisiae cln2 rad14 strain, at 50.0 µM, active compounds read high. The gist of the method:
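Each compound was tested on cln2 rad14 yeast. Inhibition of growth was calculated against vehicle-exposed controls.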

A short description of assay [5]: NCI Yeast Anticancer Drug Screen. Data for the bub3 strain (AID 167). Particulars: S. cerevisiae bub3 mutant strain, at 50.0 µM, active compounds read high. The gist of the method:
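Inhibition values come from growth of compound-treated mutant yeast normalised to vehicle-treated controls.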

The nature of assay [6]: NCI Yeast Anticancer Drug Screen. Data for the mlh1 rad18 strain (AID 175). As to conditions: S. cerevisiae mlh1 rad18 strain growth inhibition; at 50.0 µM; active compounds read high. The gist of the method: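 Vehicle-treated cultures served as the reference for growth inhibition in a yeast strain carrying DNA damage repair alterations exposed to each compound.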

Each structure is given as a SMILES string. The panel holds about 79,000 compounds, 15% with a hit somewhere; the sample as a whole holds those more often. A number with no mark means an inactive call. Active and inactive are the calls of the source. No stated cut-off is given here; in the data, active means growth inhibition above about 70%; inactive means the rest.

As to `COc1cc(C(=O)N/N=C/c2ccc(N(C)C)cc2)cc(OC)c1OC`, the growth inhibition in assay [1] is -32.2%; in assay [2], -45.2%.

Regarding `C=CCNC(=S)N/N=C\c1cc(OC)c(OC)c(OC)c1`, the growth inhibition is -18.8% in assay [1] and -44.5% in assay [2].

For the molecule `O=Cc1ccc2c(c1Cl)C(=O)c1ccccc1C2=O`, the growth inhibition was 51% in assay [1] and 43.2% in assay [2].

On to `C/C=C(/C)N(C(C)=O)N(C(C)=O)c1ccc([N+](=O)[O-])cc1[N+](=O)[O-]`, for which the results for the growth inhibition in assay [1] and in assay [2] were 5.75% and -18.2%, respectively.

`COc1cc(/C=C2\CN(C)C(=O)C2=O)ccc1O`: the growth inhibition in assay [1] was -11.7%; in assay [2], -27.2%.

Consider `COc1cc(/C=N/n2cnnc2)cc(OC)c1OC`, for which the growth inhibition in assay [1] was -8.35%; in assay [2] it was 5.45%.

Consider `COc1cc(Oc2c(C)c(Cl)c(OC)c(Cl)c2OC)c2c(c1Cl)COC2=O`, for which the growth inhibition was 28.5% in assay [1]; -6.45% in assay [2]; 15.6% in assay [3]; 17.6% in assay [4]; -5.75% in assay [5].

For the molecule `CCCCCCCCCC(=O)CC(=O)c1c(O)cc(O)cc1O`, the growth inhibition in assay [1] was 87.8% (active); in assay [2], 91.3% (active); in assay [3] it was 12.2%; in assay [4] it was 22.4%; in assay [5], 31.8%.

In the case of `CNC(=S)c1nnsc1N`, the growth inhibition in assay [1] was 1.7%; in assay [2], -0.8%; in assay [3] it was 21.6%; in assay [4], -2.45%; in assay [5], 6.3%; in assay [6], -0.4%.

Take `COc1ccccc1-c1n[nH]c(-c2ccccc2O)n1`: the growth inhibition in assay [1] is 31.7%; in assay [2], -24.1%; in assay [3], 27.8%; in assay [4], -10.7%; in assay [5], 22.9%; in assay [6], -54.1%.

Regarding `COC(=O)C1CCC(=O)N1CN(C(C)=O)c1cccc(O)c1` (configuration not stated), the growth inhibition is 5.8% in assay [1]; 3.3% in assay [2]; 0.2% in assay [3]; 9.75% in assay [4]; -15.7% in assay [5]; -52.3% in assay [6].

As for `COC(=O)C(C(=O)C(=O)NC1Nc2ccc(C)cc2S1)c1nc2ccc(Cl)cc2[nH]c1=O` (configuration not stated), the growth inhibition is 18.2% in assay [1]; -12.3% in assay [2]; 11.5% in assay [3]; 21.1% in assay [4]; 13.2% in assay [5]; 28.9% in assay [6].

Turning to `C=CCNC1=C2C[C@@H](C)C[C@@H](OC)[C@@H](OC(=O)CCCN)[C@H](C)/C=C(\C)[C@@H](OC(N)=O)[C@H](OC)/C=C\C=C(/C)C(=O)NC(=CC1=O)C2=O`, the growth inhibition is -5.15% in assay [1]; -0.55% in assay [2]; 14.2% in assay [3]; 13.2% in assay [4]; 20.6% in assay [5]; 4.6% in assay [6].

In the case of `N/N=C(\C(=O)Nc1ccc([N+](=O)[O-])cc1)C(C1=Nc2cc([N+](=O)[O-])ccc2NC1)[N+](=O)[O-]` (configuration not stated), the growth inhibition is 34.7% in assay [1]; 11.7% in assay [2]; 12.8% in assay [3]; -41.5% in assay [4]; 5% in assay [5]; 16.9% in assay [6].

In the case of `CCOc1cc2c(cc1O)/C(=N/NS(=O)(=O)c1ccc(C)cc1)C[C@@H]1[C@@H]2CC[C@]2(C)[C@@H](O)CC[C@@H]12`, the growth inhibition in assay [1] was 33.9%; in assay [2] it was 26.9%; in assay [3], 4.05%; in assay [4], 35.4%; in assay [5], 14.1%; in assay [6] it was 4.4%.

As for `Cc1ccc(/C=N/Nc2ccccn2)s1`, the growth inhibition was -10.9% in assay [1]; -12.5% in assay [2]; -2% in assay [3]; 11.4% in assay [4]; -11.2% in assay [5]; 0.7% in assay [6].

Consider `COC(=O)C(/C(=N/NC(N)=O)C(=O)Nc1ccc(C)cc1)c1nc2ccc([N+](=O)[O-])cc2[nH]c1=O` (configuration not stated), for which the growth inhibition in assay [1] was 22.1%; in assay [2], 26.3%; in assay [3], 0.45%; in assay [4], -48.4%; in assay [5], -11%; in assay [6], 42.8%.

Take `O=C1c2cccnc2-c2nccc3ccnc1c23`: the growth inhibition in assay [1] was 75% (active); in assay [2] it was 58.8%; in assay [3], 63%; in assay [4], 45.6%; in assay [5] it was 57.5%; in assay [6], -37.7%.

As for `CNC(=O)c1cccnc1`, the growth inhibition is -5.35% in assay [1]; -26% in assay [2]; -20.6% in assay [3]; 6.7% in assay [4]; -12.2% in assay [5]; -8.35% in assay [6].

For `COC(=O)c1cnn2c1n[n+]([O-])c1ccccc12`, the growth inhibition is -36.3% in assay [1]; -36% in assay [2]; -33.1% in assay [3]; 15.9% in assay [4]; -37% in assay [5]; -8% in assay [6].

`COc1ccc(C2c3cc4c(c(OC)c3CC3OCC(=O)C32)OCO4)cc1OC` (configuration not stated): the growth inhibition in assay [1] is 4.25%; in assay [2], -15.7%; in assay [3], 22.6%; in assay [4], 13.1%; in assay [5], 1.45%; in assay [6], -4.3%.

On to `COC(=O)c1ccc(NC(=O)O/N=C(\Cl)C(C)C)cc1`, for which the growth inhibition in assay [1] was -21.6%; in assay [2] it was -20.7%; in assay [3], 59.7%; in assay [4], 8.85%; in assay [5] it was 34.1%; in assay [6], 0.75%.

Turning to `CCCCCCCCCCCCC/C=C/[C@H]1[C@@H](C(=O)OC)N1S(=O)c1ccc(C)cc1` (some centres not stated), the growth inhibition in assay [1] was -15.1%; in assay [2], -27.6%; in assay [3], 1.25%; in assay [4], -13.1%; in assay [5], -10.5%; in assay [6], -43.5%.
